Experimental findings from PubChem BioAssay AID1578 (Sanford-Burnham Center for Chemical Genomics, 2009) are described below.

Values joined by “and” are separate entries in the source; they are usually repeats but may differ in a detail not shown here. Identical values can stand only once. Screen size: about 290,000 compounds; about 3,000 (1%) were called active. Cut-off read from the data, not from the text of the source: active = inhibition mostly above about 36% (no sharp cut-off); inactive = mostly below about 34%. What follows is part of a selection rich in actives, with near analogues and random picks from the rest.

This test in a line: NOD1 signaling inhibitors, primary screen, cell-based, luminescence, uHTS (AID 1578).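 Note: HEK-293T reporter cells stimulated with the NOD1 agonist gamma-tri-DAP.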 Conditions: NOD1-driven NF-kB luciferase reporter cells, at 4 µM, stronger effect = higher value. In general terms: Reporter assays use an easily measured gene product as a stand-in for the process of interest.
`C/C(=N\NC(=O)c1c(C)nc2ccccn12)c1cccc([N+](=O)[O-])c1`: the inhibition – broadly, the change of the read-out against control, counted positive when it falls – is -11.1% (inactive).
As for `CC(=O)N1CCc2cc(S(=O)(=O)NCC(=O)NCc3ccc(F)cc3)ccc21`, the inhibition was -8% (inactive).
In the case of `COc1ccc(NC(=O)Nc2c(C)noc2-c2ccccc2)cc1`, the inhibition was -7.5% (inactive).
For the compound `CCN(CC(=O)Nc1ccc(NC(C)=O)cc1)C(=O)/C=C/c1cn(-c2ccccc2)nc1-c1ccc(C)cc1`, the inhibition is 15.8% (inactive).
Turning to `N#C/C(=C(/O)c1ccco1)c1nc2ccccc2s1`, the inhibition was -3.1% (inactive) and -9.8% (inactive).
For the compound `COc1cc(/C=N/n2nnnc2Nc2ccccc2)cc(OC)c1OC`, the inhibition is -36.9% (inactive).
On to `COCCN1CCn2c(nc3cc(NC(=O)c4cccs4)ccc32)C1`, for which the inhibition is -28.2% (inactive).
`CC(C)(C)S(=O)(=O)/C(C#N)=N/Nc1ccc(Cl)cc1`: the inhibition is 4.5% (inactive).
With `CCOC(=O)c1ccc(N=c2ssnc2Cl)cc1` the figure was -21.1% (inactive).
Turning to `CCCN(CCC)C(=S)NC(=O)c1ccc(-c2ccccc2)cc1`, the inhibition was 52.6% (active).
`CCOC(=O)N1CCc2c(sc(NC(=O)c3ccc(Cl)s3)c2C(N)=O)C1`: the inhibition is 85.3% (active).
On to `Nc1nnnn1/N=C/C(Br)=C/c1ccccc1`, for which the inhibition is 95.9% (active).
`C[C@@H]1C[C@@H]2OC(=O)[C@]3(C)[C@H]2[C@@H](OC3(C)O)[C@]2(C)C(=O)C=C[C@H]12` (stereo not given in full): the inhibition was -7.5% (inactive).
Take `O=C(O)C(=O)/C(=C\c1cccc2ccccc12)c1ccc2ccccc2n1`: the inhibition is 2.3% (inactive).
To `CCOc1cc(/C=N/O)ccc1OCc1ccc([N+](=O)[O-])cc1` belongs -20.2% (inactive).
For the compound `Cc1cc(C)cc(-n2ncc3c2CCCC3NC(=O)C2(C(N)=O)CC2)c1` (stereo not given), the inhibition was -11.6% (inactive).
As to `Cc1ccc(C(=O)NCCCNC(=O)c2ccc(Cl)cc2)cn1`, the inhibition was -10.8% (inactive).
Regarding `CC(=O)Nc1ccc(S(=O)(=O)N2CCN(c3ncccn3)CC2)cc1`, the inhibition is -2% (inactive).
For the compound `O=C(N/N=C/c1ccc(Cl)cc1Cl)C(=O)NC1CC1`, the inhibition was -3.9% (inactive).
As for `Cc1ccccc1OCc1nc2ccccc2c(=O)n1/N=C/c1cccc([N+](=O)[O-])c1`, the inhibition was 80.1% (active).
On to `CC(C)(C)NC(=O)CSc1nc2[nH]ncc2c(=O)[nH]1`, for which the inhibition is -22.7% (inactive).
Regarding `O=C(CSc1ccc2c(c1)OCCO2)Nc1ccc(N2CCOCC2)cc1`, the inhibition is -37.2% (inactive).
For `CC(C)CCN1C(=O)c2ccccc2C1C(=O)NCc1cccnc1` (stereo not given), the inhibition was 7.5% (inactive).
For the compound `CCCCC(=O)N/N=C(/C)C1=C(C)C(C)(C)OC1=O`, the inhibition was -20.4% (inactive).
As to `CC(C)c1cccc(C(C)C)c1NC(=O)CN1CCCC1`, the inhibition is -21.2% (inactive).
With `O=C(c1cc(COc2ccc3ncccc3c2)on1)N1CCCC1` the figure was 19.1% (inactive); with `COc1ccc(S(=O)(=O)NC(N)=NCCc2ccc(OC)c(OC)c2)cc1C`, -11.6% (inactive); with `CCCCC[n+]1cccc2c3ccccc3ccc21`, 33.7% (inactive).
With `COc1ccc(C2=NN(S(C)(=O)=O)C(c3cccs3)C2)cc1` (stereo not given), the inhibition was -16.2% (inactive).
In the case of `C=CCn1c(Oc2cccc(C)c2)nc2c1c(=O)n(C)c(=O)n2C`, the inhibition is -2.9% (inactive).
Turning to `CCOc1cccc2sc(N(CCN(C)C)C(=O)CCS(=O)(=O)c3ccccc3)nc12`, the inhibition was -29% (inactive).
Turning to `CCOc1ccc(S(=O)(=O)N(CC)CC(=O)N2CCOCC2)cc1C`, the inhibition was -22.7% (inactive).
To `Cc1ccc(C(C)C)c(OCCNC(=O)c2ccccc2O)c1` belongs -22.6% (inactive); to `CCOC(=O)c1c(N)sc2c(OCC)c(Br)ccc12`, -11.3% (inactive); to `COc1ccc(NS(=O)(=O)c2ccc3oc(SC)nc3c2)cc1`, -2.9% (inactive).
For `CCC(C)c1ccc(OCC(=O)NNC(=O)C2CCCCC2)cc1` (stereo not given), the inhibition is -4.3% (inactive).
Take `CCOC(=O)c1ccccc1NC(=O)c1c(F)c(F)c(F)c(F)c1F`: the inhibition is -18.5% (inactive).
With `O=C(O)c1ccc(-c2nc3scc(-c4ccccc4)c3c(=O)[nH]2)cc1`, the inhibition is -3.4% (inactive).
With `Cc1cc(Cl)ccc1OCC(=O)Nc1ccncc1` the figure was 23.8% (inactive); with `O=c1c(/C=N\NS(=O)(=O)c2ccccc2)coc2ccc(Cl)cc12`, 69.9% (active).
As for `O=C(N/N=C/c1ccc(-c2cccc(C(F)(F)F)c2)o1)c1ccccc1Br`, the inhibition was 13.2% (inactive).
As for `Cc1cc(=O)oc2c(C)c(OCC(=O)NCCCn3ccnc3)ccc12`, the inhibition was 1.8% (inactive).
Turning to `CCOC(=O)NC(=O)/C(C#N)=N\Nc1cccc(Cl)c1`, the inhibition is 55.7% (active).
As for `CN(Cc1ccccc1F)c1nc(-c2cccs2)nc2ccccc12`, the inhibition was 67.9% (active).
Take `O=C1C(C=Nc2ccccc2O)=C(O)c2ccccc21`: the inhibition was -64.5% (inactive).
Turning to `O=C(CCS(=O)(=O)c1ccccc1)Nc1ccc2c(c1)OCO2`, the inhibition was -59.3% (inactive).
Turning to `O=C(Cn1cnc(S(=O)(=O)N2CCCCC2)c1)NCc1ccco1`, the inhibition is -11.7% (inactive).
For `Nc1nc(Cl)cc(N2CCC(c3cc(-c4ccc(Cl)cc4Cl)n[nH]3)CC2)n1`, the inhibition is 34.5% (inactive).
In the case of `N#C/C(=C(/O)COC(=O)c1ccccc1O)c1nc2ccccc2s1`, the inhibition is 16.3% (inactive).
As for `CC[n+]1ccccc1/C=C/c1ccc(N(C)C)cc1`, the inhibition is 40.5% (inactive).
Regarding `CC1(C)CC2CC(C)(CN2c2ncnc3ccc(Br)cc23)C1` (stereo not given), the inhibition is 39.1% (inactive).
As for `COc1ccc(-c2csc(NC(=O)CN3C(=O)CCC3=O)n2)cc1`, the inhibition was -30.6% (inactive).
As to `O=C(c1noc2c1CCc1ccccc1-2)N1CCc2ccccc2C1`, the inhibition is -25% (inactive).
Regarding `COc1ccc(/C=C/c2cc(C(F)(F)F)[nH]c(=O)n2)cc1OC`, the inhibition is 44.3% (inactive).
For `Nc1ccccc1Nc1cc(-c2ccccc2)[nH]n1`, the inhibition is 48.4% (active).
To `Cc1cc(C)c(C(=O)COC(=O)CCNS(=O)(=O)c2c(Cl)cccc2Cl)cc1C` belongs -13.2% (inactive).
With `CCCCC1S/C(=N/N=C/c2ccc(OC)cc2)N(Cc2ccc(OC)cc2)C1=O` (stereo not given), the inhibition was 75.2% (active).
Consider `COc1ccc(/C=C2\CCC(C3CCCC3)C2=O)cc1Cn1nc(C)cc1C` (stereo not given), for which the inhibition was 26.4% (inactive).
Turning to `O=C(Cc1ccccc1)Nc1cc2c(cc1Cl)OCCCO2`, the inhibition is -59.9% (inactive).
Take `C=CCn1c(NC(=O)c2ccccc2Cl)c(C#N)c2nc3ccccc3nc21`: the inhibition is 28.8% (inactive).
